Compound activity deposited in PubChem by National Center for Advancing Translational Sciences (NCATS).
Compounds with a hit are over-represented: about 8.7% of the library has one in this group of screens.
AMA1-RON2 inh: qHTS for Inhibitors of AMA1-RON; Towards Development of Antimalarial Drug Lead: Primary Screen. AID 720542, 2013. Plasmodium falciparum AMA1 (3D7) - RON2 peptide interaction. 360,000 compounds, 0.2% hits. Potency, µM (titrated, usually from 58.2 µM), for inactives: at the highest dose activity change, negative = inhibition, hits mostly inhibitors. AlphaScreen AMA1-biotinylated RON2 peptide binding;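 also: 0% = vehicle wells and -100% = peptide control; nearly all actives have a fitted effect of over 45% in size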
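AMA1 (3D7) with his tag at 25 nM final met compounds first, then biotinylated RON2 peptide at 25 nM; detection used donor plus acceptor beads, 10 µg/mL apiece, read by AlphaScreen after 30 min at room temperature.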
Pf growth 96h: Primary qHTS for delayed death inhibitors of the malarial parasite plastid, 96 hour incubation. AID 504834, 2011. 320,000 compounds, 6.9% hits. P. falciparum luciferase reporter growth, 96 h. Potency, µM (doses to about 28.7 µM), inactives show at the highest dose activity change, negative = inhibition, hits mostly inhibitors
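Erythrocytes infected with luciferase-expressing P. falciparum were dispensed at 2% hematocrit and 0.05% parasitemia (final), then incubated with compounds 96 hours at 37 C in 5% CO2. Luminescence after detection reagent addition reported growth.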
VACV mCherry inh: qHTS for Stage-Specific Inhibitors of Vaccinia Orthopoxvirus: mCherry Reporter Primary qHTS; Vaccinia virus mCherry reporter infection, fluorescence; Potency, µM (doses to about 36.5 µM), inactives show at the top dose activity change, negative = inhibition, most hits filed as inhibitors; 310,000 compounds, 0.63% hits; calls by dose curve; tested in A549 cells; also: nearly all actives have a fitted effect of over 35% in size
Pf growth 48h: Primary qHTS for delayed death inhibitors of the malarial parasite plastid, 48 hour incubation; P. falciparum luciferase growth in erythrocytes, 48 h; Potency, µM (top dose mostly 28.7 µM), for the others: top-dose activity change, negative = inhibition, usual class: inhibitors; 310,000 compounds, 5.9% hits
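Growth was read as firefly luciferase luminescence after a 48 h, 37 C, 5% CO2 exposure of compounds to reporter-bearing P. falciparum cultures (0.1% parasitemia, 2% hematocrit final) in Albumax-supplemented RPMI 1640.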
VACV Venus inh: qHTS for Stage-Specific Inhibitors of Vaccinia Orthopoxvirus: Venus Reporter Primary qHTS | Vaccinia virus Venus reporter expression, fluorescence | Potency, µM (titrated, usually from 36.5 µM), for inactives: at the top dose activity change, negative = inhibition, hits mostly inhibitors | 330,000 compounds, 0.46% hits | AID 720580, 2013; calls by dose curve; tested in A549 cells; also: nearly all actives have a fitted effect of over 30% in size
* hit, by the source's call. Unless noted, calls follow the shape of the dose curve; as a rule, active = well fitted curve in the direction sought with a large enough effect; inconclusive = small, poorly fitted or top-dose-only effect, or another doubt; inactive = no such curve, though single readings can be large; an effect the other way counts as inactive or inconclusive. Unless noted, % is scaled to controls: 0 for no effect and ±100 for the full control effect; potency is read from the fitted curve at half-maximal effect.

COc1cccc(CNC(=O)c2c(OC)cc(=O)n3c2CCN(C(=O)c2cc(F)cc(F)c2)CC3)c1 was read as VACV mCherry inh -10% and VACV Venus inh 0%.
`O=C(Nc1ccccc1-c1nnc(SCc2ccccc2)o1)c1ccccc1` gave AMA1-RON2 inh 19%, Pf growth 96h inconclusive and Pf growth 48h inconclusive.
`O=C(C[N+]12CN3CN(CN(C3)C1)C2)c1ccc(Cl)cc1` gave VACV mCherry inh 13% and VACV Venus inh 7%.
O=C(NCc1cccs1)c1ccc(Cl)c(S(=O)(=O)N2CCCC2)c1 was read as AMA1-RON2 inh 1%, Pf growth 96h inconclusive, VACV mCherry inh inactive, Pf growth 48h 0.33µM* and VACV Venus inh -15%.
Screening O=C(C[n+]1ccnc2ccccc21)c1ccc(Cl)cc1 returned VACV mCherry inh inactive and VACV Venus inh -2%.
For CC(=O)Nc1nc2cc(C(N)=O)ccc2s1 the results were AMA1-RON2 inh -1%, Pf growth 96h inconclusive, VACV mCherry inh inconclusive, Pf growth 48h 8% and VACV Venus inh -15%.
Screening CCc1ccccc1NC(=O)C1(S(=O)(=O)c2ccc(Cl)cc2)CC1 returned VACV mCherry inh -3% and VACV Venus inh 0%.
Cc1[nH]c2ccccc2c1/C=C/c1cc[n+](C)cc1 was read as AMA1-RON2 inh -10%, Pf growth 96h 0.15µM*, VACV mCherry inh -22%, Pf growth 48h 0.41µM* and VACV Venus inh 27%.
CCN(Cc1ccc(OC)c(COC)c1)CC1CCCN(CCc2cccc(F)c2)C1 (stereo not drawn) was read as AMA1-RON2 inh 0%, Pf growth 96h inconclusive and Pf growth 48h 10µM*.
Screening O=C(CCN1C(=O)/C(=C\c2ccccc2)SC1=S)N1CCOCC1 returned AMA1-RON2 inh -12%, Pf growth 96h -14%, VACV mCherry inh inconclusive, Pf growth 48h 12µM* and VACV Venus inh -19%.
For CCOc1ccccc1NC(=O)NC(CC)c1c(-n2cccc2)sc2c1CCN(C)C2 (stereo not drawn) the results were VACV mCherry inh -18% and VACV Venus inh -18%.
`O=C(COc1cccc2ccccc12)N1c2ccccc2CCc2ccccc21` gave AMA1-RON2 inh -15%, Pf growth 96h inconclusive, VACV mCherry inh -25%, Pf growth 48h 10µM* and VACV Venus inh -28%.
COc1cc(C2=NOC(C(=O)Nc3ccc4c(c3)OCO4)C2)cc(OC)c1OC (stereo not drawn) was read as AMA1-RON2 inh 42%, Pf growth 96h 13% and Pf growth 48h 2.9µM*.
For Cc1nn(C)cc1C(C(=O)NC1CCCCC1)N(C(=O)Cc1cccs1)c1ccc(F)cc1 (stereo not drawn) the results were AMA1-RON2 inh -2%, Pf growth 96h 22%, VACV mCherry inh 1%, Pf growth 48h 0% and VACV Venus inh -9%.
Screening COc1ccc(-c2cc(=O)oc3cc(OCc4nn[nH]n4)ccc23)cc1 returned AMA1-RON2 inh -3%, Pf growth 96h 4.7µM* and Pf growth 48h 37%.
`CC(C)C(NS(C)(=O)=O)c1nnc2n1CCN(Cc1ccnc3ccccc13)CC2` (stereo not drawn) gave VACV mCherry inh -18% and VACV Venus inh -6%.
For CCn1c2ccccc2c2nnc(SCC(=O)Nc3c(C)n(C)n(-c4ccccc4)c3=O)nc21 the results were AMA1-RON2 inh -6%, Pf growth 96h 12µM* and Pf growth 48h inconclusive.
Screening CC1=C(c2cccc(Cl)c2)S(=O)(=O)NC1=NCc1ccccc1C returned VACV mCherry inh -16% and VACV Venus inh -9%.
`CCc1ccc(-c2nc(CS(=O)CC(=O)NC3CCCCCC3)c(C)o2)cc1` (stereo not drawn) gave AMA1-RON2 inh 1%, Pf growth 96h 8.3µM* and Pf growth 48h 21%.
For COC(=O)C1=COC(C)C2CN3CCc4c([nH]c5cc(OC)c(OC)cc45)C3CC12 (stereo not drawn) the results were AMA1-RON2 inh -9%, Pf growth 96h 0.83µM*, VACV mCherry inh 3%, Pf growth 48h inconclusive and VACV Venus inh 17%.
For COc1ccccc1CNC(=O)C1CCCN(c2nn3cc(-c4ccc(F)cc4)nc3s2)C1 (stereo not drawn) the results were VACV mCherry inh -19% and VACV Venus inh -18%.
For Cc1cc(NC(=O)c2cccc(S(=O)(=O)N3c4ccccc4CC3C)c2)no1 (stereo not drawn) the results were AMA1-RON2 inh 3%, Pf growth 96h 5.2µM* and Pf growth 48h 3.3µM*.
Screening Cc1ccc2nc(COc3ccccc3NC(=O)C(C)(C)C)cc(=O)n2c1 returned VACV mCherry inh -8% and VACV Venus inh -25%.
COc1cc(CN2CC(=O)N(c3ccc(C)cc3)C2=S)cc(OC)c1OC was read as AMA1-RON2 inh 1%, Pf growth 96h -14%, VACV mCherry inh inconclusive, Pf growth 48h 0.83µM* and VACV Venus inh -16%.
`O=C(NCc1cccnc1)c1nc(-c2ccccc2)n(-c2ccccc2)n1` gave AMA1-RON2 inh -1%, Pf growth 96h 3.3µM*, VACV mCherry inh -18%, Pf growth 48h -19% and VACV Venus inh -10%.
Screening O=C(c1ccccc1)c1ccc2nc(N3CCN(C(=O)c4ccco4)CC3)c3nncn3c2c1 returned AMA1-RON2 inh 0%, Pf growth 96h 3.3µM*, VACV mCherry inh -22% and VACV Venus inh -27%.
`C[C@@H]1CN(Cc2ccc3c(c2)CN(Cc2cccc4c2OCO4)CCO3)C[C@H](C)O1` gave VACV mCherry inh -14% and VACV Venus inh 0%.
`CO[C@@H](COC(N)=O)C1=C(N2CC2)C(=O)C(C)=C(N2CC2)C1=O` gave Pf growth 96h 0.54µM* and Pf growth 48h 0.6µM*.
For CCCOc1ccc(C(=O)NNC(=S)NC(C)=O)cc1 the results were AMA1-RON2 inh 90%, Pf growth 96h 0.33µM* and Pf growth 48h inconclusive.
O=C(NCc1ccc(F)cc1)C(=O)Nc1nc(C23CC4CC(CC(C4)C2)C3)cs1 was read as AMA1-RON2 inh 62%, Pf growth 96h -29%, VACV mCherry inh -23%, Pf growth 48h 12µM* and VACV Venus inh -16%.
For CC1=NN(C(C#N)c2ccccc2C)C(c2ccccc2)C1 (stereo not drawn) the results were AMA1-RON2 inh 1%, Pf growth 96h 0% and Pf growth 48h 8%.
COc1ccc2[nH]c(C)c(CCN(Cc3cccs3)C(=S)Nc3cccc(F)c3)c2c1 was read as AMA1-RON2 inh -8%, Pf growth 96h 0.74µM*, VACV mCherry inh inconclusive, Pf growth 48h 0.37µM* and VACV Venus inh -18%.
`COc1ccc2c(c1)OC[C@H]1[C@H]2N2C(=O)c3cc(Cl)ccc3NC(=O)[C@@]2(C)[C@H]1c1ccccc1` gave AMA1-RON2 inh -6%, Pf growth 96h 3.3µM*, VACV mCherry inh -21%, Pf growth 48h 9.3µM* and VACV Venus inh inconclusive.
COc1ccc(-n2c(CN3CCN(c4ccccc4OC)CC3)nc3ccc([N+](=O)[O-])cc3c2=O)c(OC)c1 was read as AMA1-RON2 inh 0%, Pf growth 96h -18% and Pf growth 48h 13µM*.
